Laboratory results published in article PMC4336329 (PLoS ONE, 2015).
About 14,000 (4.5%) of roughly 310,000 compounds showed an effect of 50% or more. The effect is printed as a negative number. This excerpt belongs to a sample that is enriched for strong results.

molecular target: human ether-à-go-go-related gene (hERG) potassium channel (human, UniProt Q12809); experiment: primary screen, population patch clamp on CHO cells stably expressing hERG; higher = less effect of the substance
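Further: peak tail current of the secondary pulse compared with the same well before compound.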

Sequence of human ether-à-go-go-related gene (hERG) potassium channel (Q12809 whole entry, looked up): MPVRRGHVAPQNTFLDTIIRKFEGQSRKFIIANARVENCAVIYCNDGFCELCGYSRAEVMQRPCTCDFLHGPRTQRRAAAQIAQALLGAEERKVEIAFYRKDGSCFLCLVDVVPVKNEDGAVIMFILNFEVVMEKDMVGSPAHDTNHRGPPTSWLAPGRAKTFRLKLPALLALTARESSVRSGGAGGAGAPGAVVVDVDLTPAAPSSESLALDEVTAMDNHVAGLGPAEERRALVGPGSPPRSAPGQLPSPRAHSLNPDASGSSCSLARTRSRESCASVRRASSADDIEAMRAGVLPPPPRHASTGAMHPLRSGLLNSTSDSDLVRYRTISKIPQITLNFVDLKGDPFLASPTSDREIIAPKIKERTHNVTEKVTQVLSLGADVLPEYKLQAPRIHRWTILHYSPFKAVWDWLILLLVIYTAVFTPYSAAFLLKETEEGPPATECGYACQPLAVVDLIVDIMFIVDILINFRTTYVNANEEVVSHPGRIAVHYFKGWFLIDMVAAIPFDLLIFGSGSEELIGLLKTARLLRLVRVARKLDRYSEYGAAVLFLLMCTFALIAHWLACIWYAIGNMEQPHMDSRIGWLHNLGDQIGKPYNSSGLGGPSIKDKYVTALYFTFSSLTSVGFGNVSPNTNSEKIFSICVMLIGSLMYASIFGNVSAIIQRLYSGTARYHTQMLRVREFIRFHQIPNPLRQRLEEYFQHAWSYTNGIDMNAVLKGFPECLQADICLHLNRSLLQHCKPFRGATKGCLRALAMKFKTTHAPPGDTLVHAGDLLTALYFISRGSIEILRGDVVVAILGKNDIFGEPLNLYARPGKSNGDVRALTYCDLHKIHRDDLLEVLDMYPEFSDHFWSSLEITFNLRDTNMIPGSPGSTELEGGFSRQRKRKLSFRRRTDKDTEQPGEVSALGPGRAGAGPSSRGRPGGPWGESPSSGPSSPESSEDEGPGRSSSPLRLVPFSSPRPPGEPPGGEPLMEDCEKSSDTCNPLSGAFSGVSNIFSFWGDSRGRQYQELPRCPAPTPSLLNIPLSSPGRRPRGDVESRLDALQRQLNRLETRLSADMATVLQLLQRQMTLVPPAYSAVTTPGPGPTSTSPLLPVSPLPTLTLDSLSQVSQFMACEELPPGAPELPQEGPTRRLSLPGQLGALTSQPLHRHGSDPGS

Row | SMILES | hERG current change (%, negative = inhibition) at 10uM
1 | O=C(CN1CCN(S(=O)(=O)c2ccc(F)cc2)CC1)Nc1ccc2c(c1)OCO2 | -40.6%
2 | COc1ccc(Nc2nc(N)c([N+](=O)[O-])c(N3CCN(C)CC3)n2)cc1 | -26.6%
3 | CC(C)CN1CCN(Cc2c(F)cccc2Cl)CC1CCO (stereo not shown) | -10.4%
4 | CCOC(=O)c1c(C)sc2c1N(C(=O)CN1CCOCC1)c1cc(Cl)ccc1S2 | -21.5%
5 | CCOC(=O)N1CCC(NCCNC(=O)c2ccc(Cl)cc2)CC1 | -57.8%
6 | CC(C)(C)C1CCC(=NNC(=O)C2COc3ccccc3O2)CC1 (stereo not shown) | 0.995%
7 | Cc1ccc(SCC(=O)NC(=O)NCCC(C)C)c(C)c1 | -1.09%
8 | CCOC(=O)c1ccc(NC(=O)COc2ccc(CNC3CCCCC3)cc2OC)cc1 | -26%
9 | COc1cc(C(=O)OCCCOC(=O)c2cc(OC)c(OC)c(OC)c2)cc(OC)c1OC | 0.241%
10 | O=C(Nc1cccc(S(=O)(=O)Nc2ccc(Cl)cc2)c1)c1ccc(Cl)nc1 | 19.8%
11 | CCOc1ccc(Cn2ccnc2CCl)cc1[N+](=O)[O-] | -33.2%
12 | COc1ccc(CN2CCCC(CO)(Cc3cccc(Cl)c3)C2)cc1OC (stereo not shown) | -63.2%
13 | COc1cc2[nH]c(=O)n(CCCCCC(=O)N3CC=C(c4ccccc4)CC3)c(=O)c2cc1OC | -20%
14 | O=C(COc1ccccc1)N(Cc1nnc(-c2ccccc2Cl)o1)C1CC1 | -15%
15 | Cc1cccc(OCC(O)Cn2c(N3CCCCC3)nc3c2c(=O)[nH]c(=O)n3C)c1 (stereo not shown) | 13%
16 | COC(=O)c1ccccc1NC(=O)CN1CCN(C23CC4CC(CC(C4)C2)C3)CC1 | -77.5%
17 | O=C(NNC(=O)C1COc2ccccc2O1)c1ccccc1 (stereo not shown) | -1.85%
18 | N#Cc1c(NC(=O)c2cc([N+](=O)[O-])ccc2N2CCOCC2)sc2c1CCCC2 | 4.02%
19 | CCN1CCN(CC(O)COc2ccc(C(C)=O)cc2)CC1.Cl (stereo not shown) | 2.15%
20 | CN(C)S(=O)(=O)c1ccc(C(=O)N2CCN=C2SCc2ccccc2)cc1 | 20.9%
21 | COc1ccccc1OCC(=O)NCCSCc1ccc(Cl)cc1 | -45%
22 | COc1ccccc1C(=O)Nc1ccccc1N1CCN(S(C)(=O)=O)CC1 | -62%
23 | COc1ccc2cc([C@@H](C)C(=O)[O-])ccc2c1.[Na+] | -2.41%

Row | SMILES | hERG current change (%, negative = inhibition) at 10uM
24 | CN(CC(=O)N1CCCc2c1c(=O)oc1ccc(O)cc21)Cc1ccccc1 | -67.4%
25 | CN(C)/C=C(\C#N)S(=O)(=O)c1ccccc1 | 9.4%
26 | CCOC(=O)c1nn(-c2ccc([N+](=O)[O-])cc2)cc1O | 2.65%
27 | O=C(C1CCCN(S(=O)(=O)c2ccc(Br)s2)C1)N1CCCCCC1 (stereo not shown) | -11.8%
28 | Cc1ccc(S(=O)(=O)Nc2cccc(-n3cnnn3)c2)cc1C(=O)O | 3.97%
29 | OCCc1ccc(-c2ccc(Cl)cc2)o1 | 7.65%
30 | COc1ccccc1NC(=O)c1sc2nc(Cc3ccccc3)cc(C(F)(F)F)c2c1N | -7.85%
31 | CCN1CCN(CC(O)COc2ccc(Cl)cc2)CC1.Cl (stereo not shown) | -36.2%
32 | C/C(N)=C(/C#N)C(=O)COC(=O)CCS(=O)(=O)c1ccccc1 | 12.1%
33 | Cc1ccc(NC(=O)/C=C\C(=O)O)c([N+](=O)[O-])c1 | 21.4%
34 | CCOc1cccc(CN2CCN(CCc3ccccc3)C(CCO)C2)c1O (stereo not shown) | -69.7%
35 | CC(C)OCC(O)CN1CCN(CCN2C(=O)c3cccc4cccc(c34)C2=O)CC1.Cl (stereo not shown) | -51.7%
36 | Cc1nnc(NC(=O)CSc2nnc(CNC(=O)C34CC5CC(CC(C5)C3)C4)n2C2CCCCC2)s1 | 2.98%
37 | CC(C)N1CCC2(CC1)N=C(c1ccc3c(c1)OCO3)CC(c1cc(Cl)ccc1O)N2 (stereo not shown) | -67.1%
38 | O=C(Nc1ccccc1C(F)(F)F)N1CCN(c2ccccn2)CC1 | 9.98%
39 | Cc1ccc(N(CC(O)COCc2ccco2)S(=O)(=O)c2ccc(C)cc2)cc1 (stereo not shown) | -11.1%
40 | CC(=O)NC12CC3CC(C1)CC(C(=O)Nc1nc4ccc(F)cc4s1)(C3)C2 | -56.9%
41 | O=P(C(=Nc1ccc(Cl)cc1)N1CCOCC1)(N1CCOCC1)N1CCOCC1 | -17.6%
42 | CCCCCCCNC(=O)C1(CC2CC(c3cccc(Br)c3)=NO2)CCN(C(=O)CCCCCBr)CC1 (stereo not shown) | -82.7%
43 | CN(C)CCn1c(=O)n(Cc2ccco2)c(=O)c2c3c(sc21)CCCCC3 | -50.4%
44 | COc1cc2nc(N(CCN(C)C)C(=O)c3ccc(S(=O)(=O)N(C)CC4CCCO4)cc3)sc2cc1OC.Cl (stereo not shown) | -9.01%
45 | O=C(CSc1nnc(-c2ccco2)n1CC1CCCO1)NC1CCCC1 (stereo not shown) | -4.75%
46 | COCCSc1ccccc1C(=O)NCc1cccnc1 | 18.7%

Row | SMILES | hERG current change (%, negative = inhibition) at 10uM
47 | C=CCN(CC=C)C(=O)c1ccc(OC2CCN(Cc3ccccn3)CC2)cc1 | -9.67%
48 | O=C(c1ccc(S(=O)(=O)NCc2ccco2)cc1)N1CCN(Cc2ccccc2)CC1 | 2.86%
49 | CC(C)CN1CCC(=O)N([C@H](CN=[N+]=[N-])Cc2ccccc2)CC1 | -22.9%
50 | O=C(CCC(=O)N1CCN(S(=O)(=O)c2ccccc2)CC1)NC1CCCc2ccccc21 (stereo not shown) | -13.5%
51 | CCn1c(NC(=O)c2ccccc2)nc2ccccc21 | 4.47%
52 | CCOc1ccc(N/C(N)=N/c2nc(C)cc(C)n2)cc1 | -46.5%
53 | Cc1ccc2nc(CSc3nnc(Cc4cccs4)n3C3CCCCC3)cc(=O)n2c1 | -15.6%
54 | COc1ccc(CN(Cc2cccnc2)S(=O)(=O)c2ccc(-n3cnnn3)c(OC)c2)cc1 | -46.7%
55 | O=C(CSc1nnc2n1CCCN2)c1ccc([N+](=O)[O-])cc1 | -49.8%
56 | O=[N+]([O-])c1ccc(CN2CCN(c3ccc(Cl)cc3)CC2)o1 | -2.29%
57 | COc1ccc(OC)c(N(CC(=O)Nc2ccccc2)S(=O)(=O)c2ccccc2)c1 | 6.01%
58 | Cn1cc(C(=O)c2ccc(F)cc2)cc1-c1nc2ccccc2n1C | -50.5%
59 | COc1ccc2c(c1)C(=O)N(Cc1ccccc1)C(=O)C2(C)C | 6.19%
60 | O=C(NCc1ccco1)/C(=C/C=C\c1ccccc1)NC(=O)c1ccc(Br)o1 | -59.6%
61 | CCOC(=O)N1CCN(C(=O)COc2ccc(Br)cc2)CC1 | -39.1%
62 | Cc1ccc(S(=O)(=O)N(CC(O)CN2CCCCC2)c2ccccc2)cc1.Cl (stereo not shown) | -67.9%
63 | O=C(c1ccccc1)N1CCCC(c2nc3c(nnn3Cc3ccccc3)c(=O)[nH]2)C1 (stereo not shown) | -3.63%
64 | Cc1ccccc1-c1nc(CN2CCC(C(=O)NCCCN3CCCC3)CC2)c(C)o1 | 14.4%
65 | CSc1cccc(CN2CCCC(CO)(Cc3cccc(Cl)c3)C2)c1 (stereo not shown) | -29%
66 | NNC(=O)c1ccc(Cn2cc(Br)cn2)cc1 | -2.07%
67 | Cc1ccccc1/C=N/NC(=O)Cc1ccc(Cl)cc1 | 17%
68 | CC(=O)Nc1ccc(S(=O)(=O)N2CCSC2)cc1 | 1.65%
69 | O=C(NC(Cc1c[nH]c2ccccc12)C(=O)N/N=C/c1ccc(Br)cc1)c1cccs1 (stereo not shown) | 8.02%

Row | SMILES | hERG current change (%, negative = inhibition) at 10uM
70 | CCN(CC(=O)NCc1ccc(Cl)cc1)C(=O)/C=C/c1cc(OC)c(OC)c(OC)c1 | 3.83%
71 | CCOC(=O)c1ccc(NC(=O)C2CCN(S(=O)(=O)c3c(C)nn(C)c3C)CC2)cc1 | -28.3%
72 | Cc1c(C(=O)Nc2nnc(C(F)(F)F)s2)oc2ccccc12 | 13.1%
73 | CCOCCCNCc1ccc(OCc2ccccc2C)c(OC)c1.Cl | -24.4%
74 | COc1ccccc1CN(C)C(=O)c1ccc(COc2ccccc2)cc1 | 6.77%
75 | Cc1ccc(-n2ncc3c2CC(C)(C)CC3NC(=O)CCc2cnn(C)c2)cc1 (stereo not shown) | -52.6%
76 | O=C(COc1coc(CN2CCN(c3ccc(F)cc3)CC2)cc1=O)NC1CCCC1 | -53.1%
77 | OCCC1CN(Cc2ccc(Oc3ncccn3)cc2)CCN1Cc1ccc(F)c(F)c1 (stereo not shown) | -23.6%
78 | CCOC(=O)Cc1csc(NC(=O)COc2ccccc2OCC)n1 | -24.2%
79 | CCOC(=O)COc1ccc(S(=O)(=O)NCc2ccco2)cc1 | -1.53%
80 | Cc1ccc(S(=O)(=O)NCCNc2ccc([N+](=O)[O-])cc2)cc1 | -22.8%
81 | Cc1cc2nc(/N=C(\N)NC(=O)N3c4ccccc4Sc4ccccc43)nc(C)c2cc1C | -38.9%
82 | Cc1cc(N/N=C/c2ccccc2)nc(NCc2ccccc2)n1 | -2.93%
83 | CC(Sc1nnc(Cc2cccs2)n1C1CCCCC1)C(=O)NCc1ccco1 (stereo not shown) | -5.59%
84 | O=C(c1cc2ccccc2o1)N1CCN=C1SCc1cccc(F)c1 | -7.82%
85 | Br.C=CCn1c(=N)n(CC(=O)c2cccc([N+](=O)[O-])c2)c2ccccc21 | -56.7%
86 | O=C(O)Cc1ccc(NC(=O)c2ccc3c(c2)C(=O)N(CC2CCCO2)C3=O)cc1 (stereo not shown) | 12.6%
87 | CCCS(=O)(=O)N1CCCC(C(=O)NCCN2CCC(Cc3ccccc3)CC2)C1 (stereo not shown) | -58.2%
88 | CN1CCN(/N=C/c2nc(-c3ccccc3Cl)n3ccccc23)CC1 | -34.1%
89 | C/C(=N\NC(=O)C1CC1c1ccccc1)c1ccc(C)s1 (stereo not shown) | -6.02%
90 | CSc1nsc(SCC(=O)NCc2ccc(C)cc2)n1 | 10.1%
91 | CSc1nc2sc(-c3ccccc3)cc2c(=O)n1N | 17.4%
